In PubChem BioAssay (NCI) one finds growth data, which are given here for 38 molecules.

Molecules are shown by their SMILES. Compounds without any hit were thinned out: in the full panel of roughly 83,000, 20% have a hit.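 Treatment: one concentration, 48 hours, 96-well format. Scoring: percent growth, with anything below 10 considered active.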 The source made the active and inactive calls.

The subject of the first assay is NCI-H522 lung. In words: NCI-60 one-dose screen, 48 h (100 = growth as untreated, 0 = no growth, -100 = all killed). Particulars: 10 µM unless noted.
For `COc1cc(-c2nn(-c3ccccc3)cc2-c2ccnc(NCCNS(=O)(=O)c3ccc(Cl)cc3)n2)ccc1Cl`, the growth was 42.2% (inactive).
`COc1cccc(-c2nc3sccn3c2-c2ccnc(NCCNS(=O)(=O)c3cccc(Cl)c3)c2)c1`: the growth was 56.7% (inactive).
In the case of `O=C1N=c2cc3c(cc2=C/C1=C/c1sc(=S)n(CCc2ccc(O)cc2)c1O)OCCO3`, the growth was 37.3% (inactive).
On to `COc1ccc(OC)c2c1[nH]c(=O)c1c3ncccc3cn21`, for which the growth was 29.7% (inactive).
On the same count and under the same terms, the figure for `O=S(=O)(Nc1cccc(Cl)c1)c1ccc(-c2cnc(C3CC3)o2)cc1` is -1.89% (active).
As to `COc1ccc(NC(=O)CSc2nc(C)c(C(C)=O)n2-c2ccc(Cl)cc2)cc1`, the growth is 78.1% (inactive).
For the molecule `Cc1cc(/C=C\c2ccc3ccccc3[n+]2C)c(O)c2ncccc12`, the growth is 32.1% (inactive).
Take `CN(C)c1ccc(-c2ccc3[nH]c(=O)nc(-c4ccccc4)c3c2)cn1`: the growth is 19.2% (inactive).
`O=C(c1ccccc1)N1N=C(c2ccccc2)CC1c1nnc2n(Cc3ccccc3)c(=O)c3c4c(sc3n12)CCCC4` (stereo unspecified): the growth was 91.6% (inactive).
Still for that read-out and setting: next, `N#Cc1c(N)nc2c(C#N)c(NC(=O)c3ccccc3)nn2c1-c1ccccc1`: 86.5% (inactive); `COc1ccc(-c2nc3ccc4[nH]ncc4c3c3c2CCCC3)cc1B(O)O`: 48.1% (inactive); `C(=N\Nc1ncc(-c2cc3cc4c(cc3o2)OCO4)s1)/c1ccco1`: 8.73% (active).
The same measure, in the same setting: next, `Cn1c(-c2c(N)n(Cc3cccnc3)c3nc(C#N)c(C#N)nc23)nc2ccccc21`: 76.4% (inactive).
For the molecule `C[n+]1cccc(CC(=O)NO)c1`, the growth was 84.6% (inactive).
`C=CCSc1nc2ccccc2cc1/C=N/O`: the growth was 76.4% (inactive).
On to `O=C(CCCCCCN1CC(=O)N2[C@@H](c3ccccc3Cl)c3[nH]c4ccccc4c3C[C@H]2C1=O)NO`, for which the growth is 28.8% (inactive).
As to `CCCCCCCOc1c(OC)cc(C2CC(=O)Nc3c2c(C)nn3-c2nc3ccccc3[nH]2)cc1OC` (stereo unspecified), the growth is -40.7% (active).
For `COC(=O)c1c2c(c[n+]([O-])c1C)C(=O)C=CC2=O`, the growth is -69.9% (active).
Take `COc1cccc(-c2nn(-c3ccccc3)cc2-c2ccnc(NCCCNC(=O)Nc3ccc(Cl)c(Cl)c3)c2)c1`: the growth is -37% (active).
Same read-out and setting: next, `Cc1ccc(NS(=O)(=O)c2ccc3c(c2)C2OCCC2C(c2ccc(C(=O)C(C)C)cc2)N3)cc1C` (stereo unspecified): 39.2% (inactive).
For `Cc1cc(NCc2cc(Nc3ccnc4cc(Cl)ccc34)ccc2F)nc(N2CCSCC2)n1`, the growth is -23.6% (active).
With `O=C(/C=C/c1ccc(Cl)nc1)c1ccc(Cl)cc1Cl`, the growth was 38.7% (inactive).
On to `CCN(CC)CCCC(C)Nc1c2ccc(Cl)cc2nc2ccc(O)cc12` (stereo unspecified), for which the growth is 37% (inactive).
In the case of `CCCCCCCC/C=C\CCCCCCCCOc1ccccc1CC(=O)NCC[N+](C)(C)C`, the growth is 51.1% (inactive).
For the molecule `Cc1cc(NCc2cc(Nc3ccnc4cc(Cl)ccc34)ccc2F)nc(N2CCCC2)n1`, the growth was -40.3% (active).
For `COc1ccc(C(=O)COc2ccc(/C=C3\Oc4ccccc4C3=O)cc2)cc1`, the growth was 63% (inactive).
Same read-out and setting: next, `Cn1c2c(c3ccc(Cl)c(Cl)c31)C(C#N)C1(CCNCC1)NC2=O` (stereo unspecified): 47.3% (inactive); `N#Cc1c(-c2ccccn2)[nH]c(=S)[nH]c1=O`: 88.9% (inactive).
Take `Oc1c(CN2CCCC2)cc(COCc2ccc(Br)cc2)c2cccnc12`: the growth was -45% (active).
Consider `COc1ccc(N2CCN(c3nc(-c4cc(OC)c(OC)c(OC)c4)nc4ccccc34)CC2)cc1`, for which the growth was 55.1% (inactive).
On to `Nc1n[nH]c(-c2cc(Cl)ccc2O)c1-c1ccccc1`, for which the growth is 81.8% (inactive).
Still for that read-out and setting: the figure for `Cc1ccc(-c2cc(-c3ccccc3C)[nH]c(=O)c2C#N)s1` is 87.5% (inactive); for `O=C(COc1ccc(/C=C2\Oc3ccccc3C2=O)cc1)c1ccc(Cl)cc1` it is 96.1% (inactive); for `O=C1CCC2=C3C4CCCCC4C(=O)C4CCCC(OC2C1)C34` (stereo unspecified) it is -32.4% (active).
On to `O=C(Nc1ccccc1Cl)Oc1ccc(-c2ccccc2)cc1`, for which the growth was 103% (inactive).
For `N#C/C(=C\c1ccc(-c2ccccc2F)o1)c1nc(-c2ccco2)cs1`, the growth is 81.5% (inactive).
On the same count and under the same terms, the figure for `O=[N+]([O-])c1ccc(Sc2cccc[n+]2[O-])c2nonc12` is -70.8% (active).
Consider `COc1cccc(C(=O)NCCNc2cc(-c3cn(-c4ccccc4)nc3-c3cccc(OC)c3)ccn2)c1`, for which the growth was 35.8% (inactive).

A further assay relates to A549/ATCC NSCLC. The description is as above. Conditions: 10 µM unless noted.
As to `COc1cc(-c2nn(-c3ccccc3)cc2-c2ccnc(NCCNS(=O)(=O)c3ccc(Cl)cc3)n2)ccc1Cl`, the growth was 13.3% (inactive).
For `COc1cccc(-c2nc3sccn3c2-c2ccnc(NCCNS(=O)(=O)c3cccc(Cl)c3)c2)c1`, the growth is 45.4% (inactive).
Same read-out and setting: next, `O=C1N=c2cc3c(cc2=C/C1=C/c1sc(=S)n(CCc2ccc(O)cc2)c1O)OCCO3`: 99.1% (inactive); `COc1ccc(OC)c2c1[nH]c(=O)c1c3ncccc3cn21`: 13.5% (inactive).
`O=S(=O)(Nc1cccc(Cl)c1)c1ccc(-c2cnc(C3CC3)o2)cc1`: the growth is 38.4% (inactive).
For `COc1ccc(NC(=O)CSc2nc(C)c(C(C)=O)n2-c2ccc(Cl)cc2)cc1`, the growth was 97.1% (inactive).
Consider `Cc1cc(/C=C\c2ccc3ccccc3[n+]2C)c(O)c2ncccc12`, for which the growth was 12% (inactive).
With `CN(C)c1ccc(-c2ccc3[nH]c(=O)nc(-c4ccccc4)c3c2)cn1`, the growth was 58.3% (inactive).
The same measure, in the same setting: next, `O=C(c1ccccc1)N1N=C(c2ccccc2)CC1c1nnc2n(Cc3ccccc3)c(=O)c3c4c(sc3n12)CCCC4` (stereo unspecified): 89.3% (inactive); `N#Cc1c(N)nc2c(C#N)c(NC(=O)c3ccccc3)nn2c1-c1ccccc1`: 92.6% (inactive); `COc1ccc(-c2nc3ccc4[nH]ncc4c3c3c2CCCC3)cc1B(O)O`: 53.7% (inactive).
Regarding `C(=N\Nc1ncc(-c2cc3cc4c(cc3o2)OCO4)s1)/c1ccco1`, the growth is -10.1% (active).
Regarding `Cn1c(-c2c(N)n(Cc3cccnc3)c3nc(C#N)c(C#N)nc23)nc2ccccc21`, the growth is 94.6% (inactive).
For the molecule `C[n+]1cccc(CC(=O)NO)c1`, the growth is 68.1% (inactive).
Regarding `C=CCSc1nc2ccccc2cc1/C=N/O`, the growth was 92.5% (inactive).
As for `O=C(CCCCCCN1CC(=O)N2[C@@H](c3ccccc3Cl)c3[nH]c4ccccc4c3C[C@H]2C1=O)NO`, the growth is 97% (inactive).
Same read-out and setting: the figure for `CCCCCCCOc1c(OC)cc(C2CC(=O)Nc3c2c(C)nn3-c2nc3ccccc3[nH]2)cc1OC` (stereo unspecified) is 1.6% (active); for `COC(=O)c1c2c(c[n+]([O-])c1C)C(=O)C=CC2=O` it is 100% (inactive); for `COc1cccc(-c2nn(-c3ccccc3)cc2-c2ccnc(NCCCNC(=O)Nc3ccc(Cl)c(Cl)c3)c2)c1` it is 7.3% (active).
Turning to `Cc1ccc(NS(=O)(=O)c2ccc3c(c2)C2OCCC2C(c2ccc(C(=O)C(C)C)cc2)N3)cc1C` (stereo unspecified), the growth is 27.4% (inactive).
For the molecule `Cc1cc(NCc2cc(Nc3ccnc4cc(Cl)ccc34)ccc2F)nc(N2CCSCC2)n1`, the growth is 39% (inactive).
In the case of `O=C(/C=C/c1ccc(Cl)nc1)c1ccc(Cl)cc1Cl`, the growth was 94.4% (inactive).
For the molecule `CCN(CC)CCCC(C)Nc1c2ccc(Cl)cc2nc2ccc(O)cc12` (stereo unspecified), the growth is 24.4% (inactive).
As to `CCCCCCCC/C=C\CCCCCCCCOc1ccccc1CC(=O)NCC[N+](C)(C)C`, the growth is 71.4% (inactive).
Take `Cc1cc(NCc2cc(Nc3ccnc4cc(Cl)ccc34)ccc2F)nc(N2CCCC2)n1`: the growth is 8.66% (active).
For the molecule `COc1ccc(C(=O)COc2ccc(/C=C3\Oc4ccccc4C3=O)cc2)cc1`, the growth is 99% (inactive).
As for `Cn1c2c(c3ccc(Cl)c(Cl)c31)C(C#N)C1(CCNCC1)NC2=O` (stereo unspecified), the growth was 31.2% (inactive).
In the case of `N#Cc1c(-c2ccccn2)[nH]c(=S)[nH]c1=O`, the growth was 98% (inactive).
For the molecule `Oc1c(CN2CCCC2)cc(COCc2ccc(Br)cc2)c2cccnc12`, the growth is 4.92% (active).
In the case of `COc1ccc(N2CCN(c3nc(-c4cc(OC)c(OC)c(OC)c4)nc4ccccc34)CC2)cc1`, the growth was 80.5% (inactive).
On to `Nc1n[nH]c(-c2cc(Cl)ccc2O)c1-c1ccccc1`, for which the growth is 82.3% (inactive).
For `Cc1ccc(-c2cc(-c3ccccc3C)[nH]c(=O)c2C#N)s1`, the growth was 87.9% (inactive).
As to `O=C(COc1ccc(/C=C2\Oc3ccccc3C2=O)cc1)c1ccc(Cl)cc1`, the growth is 112% (inactive).
The same measure, in the same setting: next, `O=C1CCC2=C3C4CCCCC4C(=O)C4CCCC(OC2C1)C34` (stereo unspecified): 48.9% (inactive); `O=C(Nc1ccccc1Cl)Oc1ccc(-c2ccccc2)cc1`: 104% (inactive); `N#C/C(=C\c1ccc(-c2ccccc2F)o1)c1nc(-c2ccco2)cs1`: 99.1% (inactive).
In the case of `O=[N+]([O-])c1ccc(Sc2cccc[n+]2[O-])c2nonc12`, the growth is 59% (inactive).
Take `COc1cccc(C(=O)NCCNc2cc(-c3cn(-c4ccccc4)nc3-c3cccc(OC)c3)ccn2)c1`: the growth is 43.6% (inactive).
